In the supplement of paper PMC9254222:
In all, about 1,100 compounds were measured (“Renilla luciferase signal (cell health) relative to plate median”: median about 0.97, highest 2% from about 1.6 on). Only a selection was taken, and the highest values are over-represented in it overall.

System: HEK293T (UBE3A T485A transfected, BAR Wnt reporter)
Assay: Renilla luciferase signal (cell health) relative to plate median (fold (linear ratio)); higher = higher Renilla signal
Details: 24 h
How it was run: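 HEK293T cells carrying a transfected BAR firefly luciferase Wnt reporter, TK-Renilla and an expression plasmid were exposed to chemicals at 0.01–100 uM for 24 h, with dosing four hours after transfection. Readout used Dual-Glo luciferase. The firefly/Renilla ratio defined Wnt activity and raw Renilla defined cell health, each median-centred per plate. Figures are means of four biological replicates.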

SMILES	Renilla luciferase signal (concentration: 0.01 uM)	Renilla luciferase signal (concentration: 0.1 uM)	Renilla luciferase signal (concentration: 1 uM)	Renilla luciferase signal (concentration: 10 uM)	Renilla luciferase signal (concentration: 100 uM)
Oc1cccc2cccnc12 [8-Hydroxyquinoline]		0.779	0.797	0.764	0.0228
ClC(Cl)(Cl)c1ccccc1 [Benzotrichloride]		0.82	0.9	0.872	1.04
CN(C)C(=S)[S-].CN(C)C(=S)[S-].[Zn+2] [Ziram]		0.814	0.726	0.999	0.0214
COP(=O)(OC)O/C(C)=C/C(=O)N(C)C [Dicrotophos]	1.19	1.16	0.994	1.09	1.78
CC(O)CCO (centres undefined) [1,3-Butanediol]		1.06	1.08	1.16	1.47
COc1nc(NC(C)C)nc(NC(C)C)n1 [Prometon]	0.865	0.628	0.707	1.02	1.41
ClC(Cl)c1ccccc1 [Benzal chloride]		1.11	0.929	1.12	1.15
CCNC(=O)NC(=O)/C(C#N)=N/OC [Cymoxanil]	1.26	1.16	1.08	1.15	2.39
Fc1ccc(Oc2ccnc3cc(Cl)cc(Cl)c23)cc1 [Quinoxyfen]	0.918	0.865	0.93	1.03	0.994
CC(C)(c1ccccc1)c1ccc(O)c(C(C)(C)c2ccccc2)c1 [2,4-Bis(1-methyl-1-phenylethyl)phenol]		0.856	0.888	1.05	1.14
CCOC(=O)C(Cl)Cc1cc(-n2nc(C)n(C(F)F)c2=O)c(F)cc1Cl (centres undefined) [Carfentrazone-ethyl]	0.995	1.11	0.895	0.956	1.9
CC(C)Oc1cccc(NC(=O)c2ccccc2C(F)(F)F)c1 [Flutolanil]	0.958	0.913	0.934	0.913	1.07
CCCCCCCCCc1ccc(O)cc1 [4-Nonylphenol, branched]		1	0.945	1.06	0.973
Cc1nn(-c2cc(NS(C)(=O)=O)c(Cl)cc2Cl)c(=O)n1C(F)F [Sulfentrazone]	1.01	1.05	0.889	1.04	1.21
CN(C)C(=O)Nc1ccc(Cl)cc1 [Monuron]		1.07	1.08	1.08	0.972
COC(=O)NC(=S)Nc1ccccc1NC(=S)NC(=O)OC [Thiophanate-methyl]	1.37	0.913	1	1.01	0.274
O=C(O)c1c(Cl)ccc2cc(Cl)cnc12 [Quinclorac]	1.12	1.11	0.984	1.04	1.88
CCOP(=O)(OCC)Oc1cc(C)nc(C(C)C)n1 [Diazoxon]	1.03	0.822	0.982	0.982	1.37
c1cc2c3c(cccc3c1)CC2 [Acenaphthene]		1.17	1.26	1.14	1.68
CCC(C)C1OC2(C=CC1C)CC1CC(CC=C(C)C(OC3CC(OC)C(OC4CC(OC)C([NH2+]C)C(C)O4)C(C)O3)C(C)C=CC=C3COC4C(O)C(C)=CC(C(=O)O1)C34O)O2.O=C([O-])c1ccccc1 (centres undefined) [Emamectin benzoate]	1.02	1.08	0.877	0.0929	0.0231
CCOP(=S)(OCC)SCSP(=S)(OCC)OCC [Ethion]		0.929	0.935	0.973	1.13
COP(N)(=O)SC (centres undefined) [Methamidophos]	1.08	0.989	1.14	1.04	2.27

SMILES	Renilla luciferase signal (concentration: 0.01 uM)	Renilla luciferase signal (concentration: 0.1 uM)	Renilla luciferase signal (concentration: 1 uM)	Renilla luciferase signal (concentration: 10 uM)	Renilla luciferase signal (concentration: 100 uM)
CC1C(c2ccc(Cl)cc2)SC(=O)N1C(=O)NC1CCCCC1 (centres undefined) [Hexythiazox]	0.957	0.999	0.929	0.977	0.244
CC(Oc1ccc(Cl)cc1Cl)C(=O)O (centres undefined) [Dichlorprop]	0.843	0.959	0.959	1.04	1.6
CCCN(CC)CC1COC2(CCC(C(C)(C)C)CC2)O1 (centres undefined) [Spiroxamine]	0.835	1.34	1.13	1.06	0.0856
CCNc1nc(NC(C)C)nc(SC)n1 [Ametryn]	0.34	0.318	0.3	0.543	1.78
O=C1C2CC=CCC2C(=O)N1SC(Cl)(Cl)Cl (centres undefined) [Captan]	1.19	1.04	0.975	1.02	0.036
[N-]=[N+]=[N-].[Na+] [Sodium Azide]	1.38		1.01	1.05	
CCOP(=S)(OCC)OC(Cl)C(Cl)(Cl)Cl (centres undefined) [Chlorethoxyfos]	0.648	0.673	0.754	0.769	1.03
CCOC(=O)COc1cc(-c2nn(C)c(OC(F)F)c2Cl)c(F)cc1Cl [Pyraflufen-ethyl]	0.786	0.651	0.92	0.846	1.17
O=[N+]([O-])c1ccc(Cl)cc1 [1-Chloro-4-nitrobenzene]		0.98	0.976	0.993	1.1
CC(C)OC(=O)Nc1cccc(Cl)c1 [Chlorpropham]	0.728	0.618	0.828	0.81	0.766
c1cc2ccc3cccc4ccc(c1)c2c34 [Pyrene]		0.967	0.928	1.05	0.889
CCCCOC(=O)c1ccccc1C(=O)O [Monobutyl phthalate]	0.968	0.862	0.73	1.21	2.17
Nc1ccc(/N=N/c2ccccc2)cc1 [4-Aminoazobenzene]		0.476	0.565	0.351	0.181
CN(C)c1ccc(C(=O)c2ccc(N(C)C)cc2)cc1 [Michler's ketone]		1.09	1.03	0.702	0.267
O=S(=O)(O)C(F)(F)C(F)(F)C(F)(F)C(F)(F)C(F)(F)C(F)(F)C(F)(F)C(F)(F)F	0.967	0.956	0.993	0.948	0.944
O=C1c2ccccc2C(=O)N1SC(Cl)(Cl)Cl [Folpet]	1.08	1.03	1.08	1.17	0.0353
CC(C)CCCCCCCOC(=O)c1ccccc1C(=O)OCCCCCCCC(C)C		1.21	1.01	1.1	1.26
O=C1C2(Cl)C3(Cl)C4(Cl)C(Cl)(Cl)C5(Cl)C3(Cl)C1(Cl)C5(Cl)C24Cl (centres undefined) [Kepone]		1.03	0.982	1	1.33
O=C(NC(=O)c1c(F)cccc1F)Nc1cc(Cl)c(OC(F)(F)C(F)F)c(Cl)c1 [Hexaflumuron]		0.601	0.604	0.441	0.493
CCSC(=O)N1CCCCCC1 [Molinate]	0.998	0.899	0.905	1.04	1.8
CCOP(=O)(OCC)Oc1nc(Cl)c(Cl)cc1Cl [Chlorpyrifos oxon]	0.952	1.24	1.07	0.919	0.0737
OCCOc1ccccc1 [2-Phenoxyethanol]	0.629	0.856	0.906	0.983	1.74

SMILES	Renilla luciferase signal (concentration: 0.01 uM)	Renilla luciferase signal (concentration: 0.1 uM)	Renilla luciferase signal (concentration: 1 uM)	Renilla luciferase signal (concentration: 10 uM)	Renilla luciferase signal (concentration: 100 uM)
CCC12COCN1COC2 [5-Ethyl-1-aza-3,7-dioxabicyclo[3.3.0]octane]		0.93	1.08	1.1	1.35
CCOP(=S)(OCC)Oc1ccc2c(C)c(Cl)c(=O)oc2c1 [Coumaphos]	1.01	1.11	1	1.04	0.717
OCCCBr [3-Bromo-1-propanol]		0.865	0.896	0.988	0.976
c1nc[nH]n1 [1H-1,2,4-Triazole]		0.873	0.956	0.885	1.12
CCCOc1nn(C(=O)[N-]S(=O)(=O)c2ccccc2C(=O)OC)c(=O)n1C.[Na+] [Propoxycarbazone-sodium]	1.17	1.21	1.03	0.975	1.2
CC(C)[C@H](C(=O)O[C@H](C#N)c1cccc(Oc2ccccc2)c1)c1ccc(Cl)cc1 [Esfenvalerate]	0.932	0.969	0.846	0.908	0.397
CSc1nc(NC(C)C)nc(NC(C)C)n1 [Prometryn]	1.14	1.03	0.973	1.01	0.989
Nc1ccc(Cl)cc1N [4-Chloro-1,2-diaminobenzene]		1.05	0.965	0.612	0.0486
CN1COCN(Cc2cnc(Cl)s2)C1=N[N+](=O)[O-] [Thiamethoxam]	1.14	1.09	1.1	0.959	2.15
O=Cc1ccco1 [Furfural]		1.24	1.36	1.2	1.45
CNC(=O)/C=C(\C)OP(=O)(OC)OC [Monocrotophos]	0.824	0.815	0.785	0.826	1.45
O=C(O)CNCP(=O)(O)O [Glyphosate]	0.796	0.874	0.905	1.07	2.5
Cc1cc(O)ccc1Cl [4-Chloro-3-methylphenol]		0.999	1.09	0.977	1.06
O=C(O)C(Cl)(Cl)Cl [Trichloroacetic acid]		0.932	1.09	1.11	1.35
[N-]=[N+]=[N-].[Na+] [Sodium azide]		1.11			1.29
COC(=O)c1ccccc1N [Methyl 2-aminobenzoate]		1.09	1.07	1.11	1.51
CCCCC(CC)COC(=O)c1ccccc1C(=O)OCC(CC)CCCC (centres undefined) [Di(2-ethylhexyl) phthalate]	1.26	1.13	1.01	1.11	0.496
CSC(=O)c1c(C(F)F)nc(C(F)(F)F)c(C(=O)SC)c1CC(C)C [Dithiopyr]	0.664	0.813	0.927	0.835	1.14
O=c1n(Cl)c(=O)n(Cl)c(=O)n1Cl [Symclosene]	1.05	0.995	0.923	1.18	1.88
O=S1OCC2C(CO1)C1(Cl)C(Cl)=C(Cl)C2(Cl)C1(Cl)Cl (centres undefined) [Endosulfan]	1.05	1.05	1.02	1.13	1.06
CCCCC(CC)COC(=O)c1ccc(C(=O)OCC(CC)CCCC)cc1 (centres undefined) [Bis(2-ethylhexyl) terephthalate]		0.974	1.13	1.09	1.28
